Source: PubChem BioAssay

molecular target: E3 ubiquitin-protein ligase XIAP (Homo sapiens) (UniProt P98170); test: XIAP binders, primary screen, biophysical, small-molecule microarray, fluorescence 635 nm (AID 1181); settings: small-molecule microarray binding, higher = more signal;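 further: score merges 667 nm emission and signal to noise over triplicate slides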
Sequence (P98170 whole entry, looked up): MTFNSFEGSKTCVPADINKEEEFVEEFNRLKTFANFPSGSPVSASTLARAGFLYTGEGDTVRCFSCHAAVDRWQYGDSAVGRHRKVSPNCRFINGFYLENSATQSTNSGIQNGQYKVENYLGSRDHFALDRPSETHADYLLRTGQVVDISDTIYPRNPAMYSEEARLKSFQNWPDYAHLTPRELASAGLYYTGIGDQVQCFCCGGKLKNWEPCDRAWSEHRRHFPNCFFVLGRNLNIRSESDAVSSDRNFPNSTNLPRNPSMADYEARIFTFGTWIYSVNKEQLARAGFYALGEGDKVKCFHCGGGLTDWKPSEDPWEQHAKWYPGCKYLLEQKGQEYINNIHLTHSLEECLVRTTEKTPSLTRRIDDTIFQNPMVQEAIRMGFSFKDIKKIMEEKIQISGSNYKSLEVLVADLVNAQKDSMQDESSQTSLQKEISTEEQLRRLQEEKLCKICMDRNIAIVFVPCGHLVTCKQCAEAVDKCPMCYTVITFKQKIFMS

Row | SMILES | composite z-score
1 | CC(C)(C)OC(=O)CC[C@@]1(C(=O)O)N=C(c2ccc(OCCCO)cc2)O[C@@H]1c1ccccc1N=[N+]=[N-] | -0.187
2 | CCOC(=O)C1=CCC(c2ccc(C#N)cc2)N(S(=O)(=O)c2ccc(C)cc2)C1 (centres undefined) | -0.187
3 | O=C1OCCC=C[C@H]2OC34C=CCN(Cc5ccccc5)C(=O)[C@H]3N(CCCO)C(=O)[C@@H]4C12 (some centres undefined) | -0.0116
4 | O=C1OCC=C[C@H]2OC34C=CCN(c5ccc(Cl)cc5)C(=O)[C@H]3N(CCCCCCO)C(=O)[C@@H]4[C@@H]12 (some centres undefined) | -0.138
5 | COC(=O)C(CC#Cc1ccc2c(c1)[C@]1(C(=O)N2)[C@H](c2ccc(OCCO)cc2)N2[C@H](c3ccccc3)[C@H](c3ccccc3)OC(=O)[C@H]2[C@@H]1C(=O)NC[C@H](O)c1ccccc1)C(=O)OC | 0.104
6 | CCOC(=O)C1=CC[C@@H](c2ccccc2Cl)N(S(=O)(=O)c2ccc(C)cc2)C1 | -0.0115
7 | O=C1O[C@H](c2ccccc2)[C@H](c2ccccc2)N2[C@H]1[C@@H](C(=O)O)[C@]1(C(=O)Nc3ccc(C#CC4=CCCCC4)cc31)[C@H]2c1ccc(OCCO)cc1 | -0.271
8 | N#Cc1ccc(NN2C(C(O)c3ccc([N+](=O)[O-])cc3)C=CC3C(=O)N(c4ccccc4)C(=O)C32)cc1 (centres undefined) | -0.0391
9 | C=C(CCCC)/C(=C/C[C@H](OC(C)=O)c1ccc(CO)o1)c1cnc2ccccc2c1 | 0.0426
10 | O=C1OCCC=C[C@H]2OC34C=CCN(Cc5ccccc5)C(=O)[C@H]3N(CCCCCCO)C(=O)[C@@H]4C12 (some centres undefined) | -0.0918
11 | C[C@]1(C(=O)NCc2ccccc2)c2ccccc2C(=O)N(Cc2ccc(OC(F)(F)F)cc2)[C@H]1c1ccc(CO)cc1 | -0.0872
12 | CC(C)NC(=O)[C@@]1(Cc2ccccc2I)c2ccccc2C(=O)N(Cc2ccccc2)[C@H]1c1ccc(CO)cc1 | -0.0023
13 | O=C1N(CCS(=O)(=O)c2ccccc2)c2ccccc2C[C@@]12COC(c1ccc(OCCCO)cc1)=N2 | 0.262
14 | CC1CC/C=C\[C@H]2OC34C=CCN(Cc5ccccc5)C(=O)[C@H]3N(CCCCCO)C(=O)[C@@H]4C2C(=O)O1 (some centres undefined) | -0.0062
